Experimental data reported in PubChem BioAssay (EPA / NIEHS).
Activity calls are given as the source filed them. Rule for the calls: active = hit-call score of the fitted dose curve at least 0.9, where 1 is the maximum; inactive = score below 0.9.

Tests used:
[1] = ATG_CRE_CIS: Attagene CIS-FACTORIAL HepG2 Assay for human cAMP Responsive Element (CRE) binding protein 3 (AID 2282926); settings: HepG2 CRE cis-reporter, Attagene multiplexed mRNA; actives raise or lower the signal
Outline: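 HepG2 cells transiently transfected with cis-element-driven multiple reporter transcription units; CRE reporter mRNA measured 24 h after dosing by RT-PCR, 6-FAM labelling, HpaI digestion and capillary electrophoresis. Bidirectional fit versus DMSO baseline.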

[2] = biological target: CCAAT/enhancer-binding protein beta (Homo sapiens) (UniProt P17676); experiment: ATG_C_EBP_CIS: Attagene CIS-FACTORIAL HepG2 Assay for human CCAAT/Enhancer Binding Protein (C/EBP) beta (AID 2282927); settings: HepG2 Attagene cis-factorial transcription factor reporter; actives raise or lower the signal
CCAAT/enhancer-binding protein beta (Homo sapiens), sequence (P17676 whole entry, looked up): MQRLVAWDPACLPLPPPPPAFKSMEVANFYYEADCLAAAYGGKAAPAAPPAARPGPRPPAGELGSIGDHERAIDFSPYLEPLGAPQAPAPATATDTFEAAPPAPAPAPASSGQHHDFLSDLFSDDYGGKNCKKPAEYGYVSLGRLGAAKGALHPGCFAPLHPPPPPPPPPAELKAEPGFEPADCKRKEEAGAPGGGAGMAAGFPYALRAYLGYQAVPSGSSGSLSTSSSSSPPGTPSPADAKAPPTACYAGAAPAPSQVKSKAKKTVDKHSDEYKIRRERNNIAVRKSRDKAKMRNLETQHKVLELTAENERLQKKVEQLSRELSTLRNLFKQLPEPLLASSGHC
Outline: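 HepG2, transient MRTU transfection, 24 h treatment. RT-PCR plus CE fluorescence; DMSO negative control, bidirectional fit.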

[3] = ATG_CMV_CIS: Attagene CIS-FACTORIAL HepG2 Assay for human CMV (Internal Marker) (AID 2282928); settings: HepG2 CMV promoter reporter, transcription factor profiling; actives raise or lower the signal;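 note: endpoint acts as a background internal control marker rather than a target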
Outline: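 Endogenous transcription factor activity read in HepG2 via transfected cis-promoter reporter units. After 24 h dosing, reporter mRNA measured by RT-PCR/capillary electrophoresis; gain or loss of signal fit relative to DMSO.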

[4] = ATG_DR4_LXR_CIS: Attagene CIS-FACTORIAL HepG2 Assay for human Liver X Receptor (LXR), DR4 submotif (AID 2282929); settings: HepG2 Attagene DR4 cis-reporter, mRNA transcription; actives raise or lower the signal
Outline: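 HepG2, transient MRTU transfection, cis-element (DR4) promoter; 24 h compound exposure; total RNA → oligo(dT) RT → PCR → 6-FAM primer extension → HpaI cut → CE. Gain/loss vs DMSO, bidirectional fit.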

[5] = biological target: Aryl hydrocarbon receptor (Homo sapiens) (UniProt P35869); experiment: ATG_Ahr_CIS: Attagene CIS-FACTORIAL HepG2 Assay for human Aryl Hydrocarbon Receptor (Ahr) (AID 2282930); settings: HepG2 AhR cis-factorial reporter transcription; actives raise or lower the signal
Aryl hydrocarbon receptor (Homo sapiens), sequence (P35869 whole entry, looked up): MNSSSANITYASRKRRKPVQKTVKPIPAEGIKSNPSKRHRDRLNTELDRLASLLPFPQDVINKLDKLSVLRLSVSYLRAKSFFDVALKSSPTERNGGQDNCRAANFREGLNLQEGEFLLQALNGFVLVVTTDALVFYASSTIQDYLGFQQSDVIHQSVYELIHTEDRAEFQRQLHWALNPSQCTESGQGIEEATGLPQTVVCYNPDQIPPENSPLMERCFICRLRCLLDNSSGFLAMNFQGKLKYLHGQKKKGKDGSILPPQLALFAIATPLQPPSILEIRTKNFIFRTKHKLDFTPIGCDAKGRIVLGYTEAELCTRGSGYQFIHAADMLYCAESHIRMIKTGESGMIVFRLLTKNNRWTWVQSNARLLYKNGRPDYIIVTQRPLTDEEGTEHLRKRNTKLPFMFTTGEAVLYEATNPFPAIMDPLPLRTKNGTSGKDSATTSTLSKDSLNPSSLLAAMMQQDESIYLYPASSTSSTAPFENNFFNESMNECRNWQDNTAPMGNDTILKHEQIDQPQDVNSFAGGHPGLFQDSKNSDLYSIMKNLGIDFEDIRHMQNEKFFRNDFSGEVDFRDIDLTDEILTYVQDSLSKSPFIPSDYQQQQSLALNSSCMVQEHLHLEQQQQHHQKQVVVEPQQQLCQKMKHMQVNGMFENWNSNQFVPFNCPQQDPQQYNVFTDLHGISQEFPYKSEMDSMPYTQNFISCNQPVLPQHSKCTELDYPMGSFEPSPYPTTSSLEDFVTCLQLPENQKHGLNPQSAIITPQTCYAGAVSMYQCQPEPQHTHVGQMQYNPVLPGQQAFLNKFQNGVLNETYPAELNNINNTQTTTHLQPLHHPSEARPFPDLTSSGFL
Outline: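 Endogenous factor activity is tracked through cis-promoter reporter units transfected into HepG2 cells. Transcript levels at 24 h are read by fluorescent RT-PCR and capillary electrophoresis, with activity in either direction scored relative to DMSO.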

[6] = ATG_AP_1_CIS: Attagene CIS-FACTORIAL HepG2 Assay for human Activator Protein 1 (AP-1) (AID 2282931); settings: HepG2 Attagene cis-factorial AP-1 reporter mRNA; actives raise or lower the signal
Outline: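 Transient MRTU transfection of HepG2 → 24 h chemical treatment → RNA isolation, RT-PCR, 6-FAM labelling, HpaI digest → capillary electrophoresis. Fit: bidirectional, DMSO negative control.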

[7] = ATG_AP_2_CIS: Attagene CIS-FACTORIAL HepG2 Assay for human Activator Protein 2 (AP-2) (AID 2282932); settings: HepG2 AP-2 cis-reporter, Attagene transcription factor profiling; actives raise or lower the signal
Outline: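 Multiplexed mRNA reporter assay in HepG2: cis-regulated units report endogenous factor activity after 24 h treatment. Fluorescence from capillary electrophoresis of RT-PCR products gives the signal, with DMSO as baseline.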

[8] = ATG_BRE_CIS: Attagene CIS-FACTORIAL HepG2 Assay for human Bone Morphogenetic Protein (BMP) Response Element (BRE) (AID 2282933); settings: HepG2 BMP response element reporter, Attagene transcription factor profiling; actives raise or lower the signal
Outline: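 Transient MRTU transfection of human HepG2 liver cells; 24 h compound treatment; total RNA isolated, reverse-transcribed, PCR-amplified, 6-FAM labelled, HpaI-cut, capillary electrophoresis. DMSO = negative control/baseline, bidirectional fit.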

[9] = biological target: Transcription factor E2F1 (Homo sapiens) (UniProt Q01094); experiment: ATG_E2F_CIS: Attagene CIS-FACTORIAL HepG2 Assay for human E2F Transcription Factor 1 (AID 2282935); settings: HepG2 Attagene cis-reporter, E2F reporter RNA transcripts; actives raise or lower the signal
Transcription factor E2F1 (Homo sapiens), sequence (Q01094 whole entry, looked up): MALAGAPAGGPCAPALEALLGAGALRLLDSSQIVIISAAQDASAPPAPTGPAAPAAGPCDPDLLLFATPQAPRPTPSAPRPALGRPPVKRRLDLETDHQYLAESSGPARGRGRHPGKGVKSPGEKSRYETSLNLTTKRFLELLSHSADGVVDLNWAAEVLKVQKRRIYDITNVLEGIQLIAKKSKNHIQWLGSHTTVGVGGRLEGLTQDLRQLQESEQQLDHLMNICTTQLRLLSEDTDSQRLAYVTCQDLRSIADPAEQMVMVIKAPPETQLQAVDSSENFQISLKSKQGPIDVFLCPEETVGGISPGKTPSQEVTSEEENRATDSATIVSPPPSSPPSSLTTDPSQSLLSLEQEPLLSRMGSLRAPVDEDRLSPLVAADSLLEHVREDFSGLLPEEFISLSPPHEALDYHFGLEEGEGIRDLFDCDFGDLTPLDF
Outline: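 Measures reporter transcript levels via RT-PCR with capillary electrophoresis detection in HepG2 cells harboring cis-regulated reporter units; 24 h post-dose; bidirectional curve fitting with DMSO as baseline.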

[10] = ATG_E_Box_CIS: Attagene CIS-FACTORIAL HepG2 Assay for human Enhancer Box (E-box) (AID 2282936); settings: HepG2 E-box cis-reporter transcription, actives raise or lower the signal
Outline: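 First, HepG2 cells receive multiple cis-regulated reporter constructs by transient transfection. Next, chemicals are applied for 24 h. Finally, reporter mRNA is quantified via RT-PCR and capillary electrophoresis, with DMSO as baseline.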

[11] = ATG_M_61_CIS: Attagene CIS-FACTORIAL HepG2 Assay for M61 Transcription Factor (Internal Marker) (AID 2282937); settings: HepG2 Attagene CIS-FACTORIAL M61 internal marker reporter; actives raise or lower the signal
Outline: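 Human liver HepG2, transient MRTU transfection (cis promoter elements), 24 h compound. Total RNA → oligo(dT) RT → PCR → FAM label → HpaI → CE. Internal background marker; bidirectional fitting, DMSO = baseline.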

[12] = ATG_EGR_CIS: Attagene CIS-FACTORIAL HepG2 Assay for human Early Growth Response 1 (EGR1) (AID 2282938); settings: HepG2 Attagene CIS-FACTORIAL EGR reporter mRNA; actives raise or lower the signal
Outline: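 Transient transfection of human HepG2 with multiple cis-regulated reporter units, chemical exposure 24 h, total RNA isolated. Reverse transcription, PCR, fluorescent labelling and capillary electrophoresis quantify reporter transcripts; activity fitted bidirectionally against DMSO.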

[13] = ATG_M_19_CIS: Attagene CIS-FACTORIAL HepG2 Assay for M19 Transcription Factor (Internal Marker) (AID 2282939); settings: HepG2 Attagene CIS-FACTORIAL M19 internal marker reporter; actives raise or lower the signal
Outline: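 Transfect HepG2 with MRTU reporter library → dose chemical, 24 h → isolate total RNA, reverse-transcribe with oligo(dT) → PCR, 6-FAM label, HpaI cut (2 h, 37 C) → capillary electrophoresis. Bidirectional fit vs DMSO.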

[14] = ATG_ERE_CIS: Attagene CIS-FACTORIAL HepG2 Assay for Estrogen Response Element (ERE) (AID 2282940); settings: HepG2 ERE cis-reporter, Attagene RNA transcript; actives raise or lower the signal
Outline: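 Transient MRTU transfection of human HepG2; cis-element promoters; 24 h dosing; total RNA → RT (oligo dT) → PCR → 6-FAM primer extension → HpaI digest → CE fluorescence. Bidirectional fit, DMSO baseline.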

[15] = ATG_Ets_CIS: Attagene CIS-FACTORIAL HepG2 Assay for human Erythroblast Transformation Specific (ETS) (AID 2282941); settings: HepG2 ETS cis-reporter transcription, actives raise or lower the signal
Outline: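 Steps: transfect HepG2 with multiple reporter units; treat compound 24 h; isolate RNA, DNase-treat, reverse-transcribe; PCR-amplify, label with 6-FAM, digest with HpaI; separate by capillary electrophoresis. Activity fitted both directions versus DMSO.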

[16] = biological target: Hepatocyte nuclear factor 3-beta (Homo sapiens) (UniProt Q9Y261); experiment: ATG_FoxA2_CIS: Attagene CIS-FACTORIAL HepG2 Assay for human Forkhead box A2 (FOXA2) (AID 2282942); settings: HepG2 cis-reporter transcription factor activity, 24 h; actives raise or lower the signal
Hepatocyte nuclear factor 3-beta (Homo sapiens), sequence (Q9Y261 whole entry, looked up): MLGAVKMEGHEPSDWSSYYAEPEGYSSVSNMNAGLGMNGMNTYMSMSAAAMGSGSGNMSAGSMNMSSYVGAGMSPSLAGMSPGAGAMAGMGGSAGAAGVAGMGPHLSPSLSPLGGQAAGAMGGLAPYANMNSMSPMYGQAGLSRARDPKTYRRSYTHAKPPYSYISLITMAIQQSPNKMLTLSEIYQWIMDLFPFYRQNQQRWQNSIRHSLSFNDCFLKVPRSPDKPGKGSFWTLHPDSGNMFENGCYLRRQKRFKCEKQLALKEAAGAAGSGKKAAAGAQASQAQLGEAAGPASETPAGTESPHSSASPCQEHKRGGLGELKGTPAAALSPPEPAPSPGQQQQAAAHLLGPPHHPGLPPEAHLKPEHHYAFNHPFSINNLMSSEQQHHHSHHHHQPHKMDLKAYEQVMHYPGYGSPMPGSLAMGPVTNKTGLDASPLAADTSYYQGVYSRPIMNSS
Outline: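 Transient MRTU transfection of HepG2 liver cells; 24 h treatment; total RNA → oligo(dT) RT → PCR → FAM primer extension → HpaI cut → CE. Bidirectional fit vs DMSO.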

[17] = ATG_FoxO_CIS: Attagene CIS-FACTORIAL HepG2 Assay for human Forkhead box O (FoxO) (AID 2282943); settings: HepG2 Attagene cis-reporter, FoxO element, mRNA; actives raise or lower the signal
Outline: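 Transfected HepG2 reporter cells exposed to test chemical for 24 h; reporter RNA measured by reverse transcription, PCR and fluorescent capillary electrophoresis; curves fitted for increases and decreases against DMSO.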

[18] = ATG_GATA_CIS: Attagene CIS-FACTORIAL HepG2 Assay for human GATA Binding Protein (AID 2282944); settings: HepG2 GATA cis-element reporter, Attagene multiplex mRNA; actives raise or lower the signal
Outline: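 Transient MRTU transfection, HepG2, 24 h compound exposure. Total RNA → oligo(dT) RT → PCR → 6-FAM primer extension → HpaI cut → CE. Bidirectional fit vs DMSO.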

Row | SMILES | outcome [1] | outcome [2] | AC50 [3] | outcome [4] | outcome [5] | outcome [6] | outcome [7] | outcome [8] | outcome [9] | outcome [10] | outcome [11] | outcome [12] | outcome [13] | outcome [14] | outcome [15] | outcome [16] | outcome [17] | outcome [18] | outcome [3] | AC50 [5]
1 | C=C1CC[C@H]2O[C@]2(C)CC[C@@H]2[C@@H]1CC2(C)C | inactive | inactive | 191 µM (active) | inactive | inactive | inactive | inactive | inactive | inactive | inactive | inactive | inactive | inactive | inactive | inactive | inactive | inactive | inactive | – | –
2 | CCOC(=O)COC(=O)c1ccccc1C(=O)OCC | inactive | inactive | – | inactive | inactive | inactive | inactive | inactive | inactive | inactive | inactive | inactive | inactive | inactive | inactive | inactive | inactive | inactive | inactive | –
3 | FC(F)(F)c1ccc(Cl)c(Cl)c1 | inactive | inactive | – | inactive | inactive | inactive | inactive | inactive | inactive | inactive | inactive | inactive | inactive | inactive | inactive | inactive | inactive | inactive | inactive | –
4 | [Na+] | inactive | inactive | – | inactive | inactive | inactive | inactive | inactive | inactive | inactive | inactive | inactive | inactive | inactive | inactive | inactive | inactive | inactive | inactive | –
5 | Cc1ccncc1 | inactive | inactive | – | inactive | inactive | inactive | inactive | inactive | inactive | inactive | inactive | inactive | inactive | inactive | inactive | inactive | inactive | inactive | inactive | –
6 | NC(=O)c1c(Cl)cccc1Cl | inactive | inactive | – | inactive | – | inactive | inactive | inactive | inactive | inactive | inactive | inactive | inactive | inactive | inactive | inactive | inactive | inactive | inactive | 55.4 µM (active)
7 | O=S1(=O)CC=CC1 | inactive | inactive | – | inactive | inactive | inactive | inactive | inactive | inactive | inactive | inactive | inactive | inactive | inactive | – | inactive | inactive | inactive | inactive | –
